Several values for one entry are separate records, joined by “and”; a condition that tells them apart may be missing. Identical values can stand only once. Results filed as inconclusive are left out. Some compounds were tested as several samples or in several runs, with calls that do not always agree. Activity calls are given as the source filed them. The call rests on the fitted dose curve; in most records, active means well fitted inhibition curve with a large enough effect; inconclusive means small, poorly fitted or top-dose-only effect; inactive means flat fitted curve, though single readings scatter.
Columns and labels:
CRL-7250 = normal cell line; assay: Cytotoxic Profiling of Annotated Libraries Using Quantitative High-Throughput Screening (AID 1296008); conditions: Five cell lines viability, CellTiter-Glo ATP luminescence, 48-72 h; max response: active compounds read low; on max response: on the % scale 0 is the no-effect control and ±100 the full control effect
Outline: (§1)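 Compounds were pin-transferred onto cells and incubated 48 or 72 hr at 37 degree Celsius, 95% humidity. CellTiter-Glo was added, plates sat 10 min at room temperature, then ATP-coupled luminescence was imaged as the viability read-out.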

HEK293 = assay: as above; conditions: Five cell lines viability, CellTiter-Glo ATP luminescence, 48-72 h; max response: active compounds read low
Outline: as §1

HaCat [1] = assay: as above; conditions: Five cell lines viability, CellTiter-Glo ATP luminescence, 48-72 h; max response: active compounds read low
Outline: as §1

NIH3T3 = assay: as above; conditions: Five cell lines viability, CellTiter-Glo ATP luminescence, 48-72 h; max response: active compounds read low
Outline: as §1

MCC-13 = assay: qHTS assay to identify novel small-molecules to repurpose for Merkel cell carcinoma treatment (AID 1296009); conditions: MCC and control cell lines, CellTiter-Glo viability, 72 h; series mostly up to 46 µM
Outline: (§2)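 Viability readout: ATP luminescence (CellTiter-Glo) after 72 hr drug exposure at 37 degree celsius. Dose-response format was 8 points for NPC and 11 points for MIPE; data normalized to in-plate controls.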

P94_40 = assay: qHTS profiling for inhibitors of Plasmodium falciparum proliferation (AID 504749); conditions: P. falciparum in erythrocytes, SYBR Green DNA, 72 h; series mostly up to 28.7 µM
Outline: (§3)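 Quantitative HTS: compounds pinned into medium, infected erythrocytes added (0.3% parasitemia, 2.5% hematocrit), 72 h culture at 37 C under 5% CO2. Saponin/Triton lysis with SYBR Green I, overnight RT, then fluorescence read.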

PAD = assay: as above; conditions: P. falciparum in erythrocytes, SYBR Green DNA, 72 h; series mostly up to 28.7 µM
Outline: as §3

PC15 = assay: as above; conditions: P. falciparum in erythrocytes, SYBR Green DNA, 72 h; series mostly up to 28.7 µM
Outline: as §3

PC26 = assay: as above; conditions: P. falciparum in erythrocytes, SYBR Green DNA, 72 h; series mostly up to 28.7 µM
Outline: as §3

PC49 = assay: as above; conditions: P. falciparum in erythrocytes, SYBR Green DNA, 72 h; series mostly up to 28.7 µM
Outline: as §3

SC27B = assay: as above; conditions: P. falciparum in erythrocytes, SYBR Green DNA, 72 h; series mostly up to 28.7 µM
Outline: as §3

TAB109 = assay: as above; conditions: P. falciparum in erythrocytes, SYBR Green DNA, 72 h; series mostly up to 28.7 µM
Outline: as §3

TAB113 = assay: as above; conditions: P. falciparum in erythrocytes, SYBR Green DNA, 72 h; series mostly up to 28.7 µM
Outline: as §3

TAB165 = assay: as above; conditions: P. falciparum in erythrocytes, SYBR Green DNA, 72 h; series mostly up to 28.7 µM
Outline: as §3

W2 = assay: as above; conditions: P. falciparum in erythrocytes, SYBR Green DNA, 72 h; series mostly up to 28.7 µM
Outline: as §3

KB-3-1 = assay: Cytotoxic Profiling of Annotated Libraries Using Quantitative High-Throughput Screening (AID 1296008); conditions: Five cell lines viability, CellTiter-Glo ATP luminescence, 48-72 h; max response: active compounds read low; on max response: on the % scale 0 is the no-effect control and ±100 the full control effect
Outline: as §1

MCC-26 = assay: qHTS assay to identify novel small-molecules to repurpose for Merkel cell carcinoma treatment (AID 1296009); conditions: MCC and control cell lines, CellTiter-Glo viability, 72 h; series mostly up to 46 µM
Outline: as §2

MKL-1 = assay: as above; conditions: MCC and control cell lines, CellTiter-Glo viability, 72 h; series mostly up to 46 µM
Outline: as §2

HACAT [2] = assay: as above; conditions: MCC and control cell lines, CellTiter-Glo viability, 72 h; series mostly up to 44.8 µM
Outline: as §2

HEK293T = assay: as above; conditions: MCC and control cell lines, CellTiter-Glo viability, 72 h; at 44.8 µM (top of the series) unless noted
Outline: as §2
Further: nearly all actives have a fitted effect of over 60% in size.
Potency means the concentration at half of the fitted maximal effect.

CC(C)c1cc(-c2n[nH]c(=O)n2-c2ccc3c(ccn3C)c2)c(O)cc1O
active: Potency (CRL-7250) 148 nM and 103 nM | Potency (HEK293) 46.9 nM and 41.1 nM | Potency (HaCat [1]) 65.1 nM | Potency (NIH3T3) 105 nM and 116 nM | Potency (MCC-13) 132 nM

O=c1[nH]c(=O)n(C2CCCO2)cc1F (configuration not stated)
inactive: Potency (P94_40) | Potency (PAD) | Potency (PC15) | Potency (PC26) | Potency (PC49) | Potency (SC27B) | Potency (TAB109) | Potency (TAB113) | Potency (TAB165) | Potency (W2) | outcome (CRL-7250) | max response (HEK293) -0.0583% | outcome (KB-3-1) | Potency (MCC-13) | Potency (MCC-26) | Potency (MKL-1)

CS(=O)(=O)N1CCN(Cc2cc3nc(-c4cccc5[nH]ncc45)nc(N4CCOCC4)c3s2)CC1
active: Potency (CRL-7250) 1.05 µM and 1.64 µM | Potency (HEK293) 372 nM and 1.84 µM | Potency (HaCat [1]) 29.6 nM | Potency (NIH3T3) 296 nM and 1.3 µM
inactive: Potency (MCC-13)

CCN1CCN(CC(=O)Nc2ccc(-c3cccc4c(=O)cc(N5CCOCC5)oc34)c3sc4ccccc4c23)CC1
active: Potency (CRL-7250) 2.35 µM | Potency (HEK293) 1.18 µM | Potency (HaCat [1]) 935 nM | Potency (NIH3T3) 1.05 µM

Cn1c2ccccc2c2c3c(c4c5ccccc5n(CCC#N)c4c21)CNC3=O
inactive: max response (KB-3-1) 4.23% and -14.5% | max response (NIH3T3) -14.2%
active: Potency (CRL-7250) 14.6 µM | Potency (HEK293) 2.35 µM and 7.31 µM | Potency (NIH3T3) 10.5 µM

Nc1cccc(-c2cc3c(Oc4cccc(O)c4)ncnc3[nH]2)c1
inactive: Potency (MKL-1)
active: Potency (CRL-7250) 14.8 µM | Potency (HEK293) 20.9 µM and 18.4 µM | Potency (HaCat [1]) 2960 nM | Potency (NIH3T3) 3.72 µM and 4.61 µM | Potency (MCC-26) 18700 nM

COC(=O)C[C@](O)(CCCC(C)(C)O)C(=O)O[C@@H]1C(OC)=C[C@]23CCCN2CCc2cc4c(cc2[C@H]13)OCO4
active: Potency (P94_40) 15.8 nM | Potency (PAD) 15.8 nM | Potency (PC15) 31.6 nM | Potency (PC26) 19 nM | Potency (PC49) 0.6 nM | Potency (SC27B) 28.2 nM | Potency (TAB109) 25.1 nM | Potency (TAB113) 15.8 nM | Potency (TAB165) 100 nM | Potency (W2) 30.1 nM
inactive: max response (CRL-7250) 3.78% | max response (HEK293) -7.61% | outcome (HaCat [1]) | max response (NIH3T3) 2.2% | Potency (HACAT [2]) | Potency (MCC-13) | Potency (MCC-26) | Potency (MKL-1)

Cc1cn2c(-c3cn[nH]c3)cnc2c(Nc2ccc(C(=O)N3CCNCC3)cc2F)n1
inactive: Potency (MCC-13) | Potency (MCC-26) | Potency (MKL-1)
active: Potency (CRL-7250) 6.51 µM | Potency (HEK293) 16.4 µM

CCN(CC)CCCCNc1ncc2cc(-c3cc(OC)cc(OC)c3)c(NC(=O)NC(C)(C)C)nc2n1
inactive: max response (KB-3-1) -22.2% | Potency (MCC-13) | Potency (MCC-26) | Potency (MKL-1)
active: Potency (CRL-7250) 0.264 µM | Potency (HEK293) 4.18 µM

COc1cc(C)c(Sc2cnc(NC(=O)c3ccc(CNC(C)C(C)C)cc3)s2)cc1C(=O)N1CCN(C(C)=O)CC1 (configuration not stated)
active: Potency (CRL-7250) 23.5 µM | Potency (HEK293) 14.8 µM and 11.6 µM | Potency (HaCat [1]) 5900 nM | Potency (NIH3T3) 13.2 µM and 13 µM

Nc1nc(Nc2ccc(S(N)(=O)=O)cc2)nn1C(=O)c1c(F)cccc1F
active: Potency (CRL-7250) 18.7 µM | Potency (HEK293) 5.9 µM and 2.59 µM | Potency (KB-3-1) 3.26 µM | Potency (NIH3T3) 10.5 µM and 11.6 µM

Nc1ccc(C(=O)c2cc3c(ccc4ccccc43)[nH]2)cc1
active: Potency (HEK293) 2.96 µM | Potency (KB-3-1) 4.18 µM
inactive: max response (CRL-7250) -31% | Potency (MCC-26)

CN1CC[C@@H](c2c(O)cc(O)c3c(=O)cc(-c4ccccc4Cl)oc23)[C@@H](O)C1
active: Potency (CRL-7250) 0.166 µM | Potency (HaCat [1]) 372 nM | Potency (KB-3-1) 0.235 µM | Potency (NIH3T3) 0.526 µM | Potency (MCC-13) 590 nM

O=C(O)[C@H](Cc1c[nH]c2ccccc12)N1C(=O)c2ccccc2C1=O
inactive: outcome (CRL-7250) | outcome (HaCat [1]) | max response (KB-3-1) 3.99% | max response (NIH3T3) 4.64% | Potency (HACAT [2]) | outcome (HEK293T) inactive [at 92 µM] | Potency (MCC-13) | Potency (MKL-1)

COc1cc2c(NC3CCN(C(C)C)CC3)nc(C3CCCCC3)nc2cc1OCCCN1CCCC1
active: Potency (CRL-7250) 8.33 µM and 4.11 µM | Potency (HEK293) 7.43 µM and 5.8 µM
inactive: Potency (MCC-13)

Nc1ccccc1NC(=O)c1ccc(CNC(=O)OCc2cccnc2)cc1
active: Potency (CRL-7250) 9.2 µM | Potency (HEK293) 7.43 µM and 6.51 µM | Potency (HaCat [1]) 13.2 µM and 5.17 µM | Potency (KB-3-1) 9.35 µM and 7.31 µM | Potency (MKL-1) 2350 nM

Cc1cnc(Nc2ccc(F)cc2Cl)nc1-c1c[nH]c(C(=O)N[C@H](CO)c2cccc(Cl)c2)c1
active: Potency (CRL-7250) 18.7 µM and 20.6 µM | Potency (NIH3T3) 10.5 µM
inactive: max response (HEK293) -111% | max response (HaCat [1]) -129%

Reference: PubChem BioAssay (NCATS)
